This is an account of results in PubChem BioAssay AID488890 (Southern Research Specialized Biocontainment Screening …, 2010).

Hit rate of the full screen: of about 320,000 compounds, about 1,300 (0.41%) were called active. Roughly 3% stayed inconclusive and do not appear here. The rule behind the calls is not given here. Not all results are given here. Potency and affinity values are given separately.

The assay in a line: growth inhibition of non-replicating M. tuberculosis (AID 488890).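 Note: plate controls were DMSO cells for no effect and high antibiotic wells for full effect.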 The conditions noted are these: Mycobacterium tuberculosis non-replicating, at 25 µM, stronger effect = higher value.
For the molecule `CCOC(=O)c1ccc([N+](=O)[O-])cc1NC(C)=O`, the inhibition – broadly, the change of the read-out against control, counted positive when it falls – was -5.06%.

Consider `CCOC(=O)c1ccc(NC(C)=O)c([N+](=O)[O-])c1`, for which the inhibition was -2.26%.

`Cc1cc(S(=O)(=O)NCCCn2ccnc2)c(C)cc1Cl`: the inhibition was determined as 21.8%.

With `Cc1ccc(NC(=O)C2C3C=CC4(O3)C2C(=O)N(CCN2CCOCC2)C4C(=O)NC2CCCCC2)cc1C` (stereo not drawn), the inhibition is 4.86%.

With `COc1ccc(Cl)cc1S(=O)(=O)NC(C)C(=O)NCc1cccnc1` (stereo not drawn), the inhibition turned out to be 0.53%.

With `COc1ccc2c(c1O)C(=O)c1ccccc1C2=O`, the inhibition is -8.36%.

Turning to `CNc1c(C(=O)O)ccc2c1C(=O)c1ccccc1C2=O`, the inhibition was -14.2%.

In the case of `CCc1ccccc1NS(=O)(=O)c1cc(C)ccc1OC`, the inhibition amounted to 16.3%.

`CCOc1ccc2nc(NCCCO)[nH]c2c1`: the inhibition worked out at 2.84%.

In the case of `O=C(O)c1cccc(S(=O)(=O)Nc2cc(Cl)ccc2Cl)c1`, the inhibition came out at 13.1%.

Consider `COc1ccc(NC(=O)C2CCN(S(=O)(=O)c3ccc(Br)s3)CC2)cc1OC`, for which the inhibition was -2.33%.

On to `Cc1[nH]nc2c1C(c1ccc(-c3ccccc3C#N)o1)C(C#N)=C(N)O2` (stereo not drawn), for which the inhibition came to 49.7%.

Consider `CCCc1[nH]nc2c1C(c1cccc(OC(=O)c3ccco3)c1)C(C#N)=C(N)O2` (stereo not drawn), for which the inhibition was found to be 17.8%.

As for `Cc1ccc(C2C(C#N)=C(N)Oc3n[nH]c(C)c32)cc1` (stereo not drawn), the inhibition was -4.34%.

As to `Cc1[nH]nc2c1C(c1ccc(Cl)cc1)C(C#N)=C(N)O2` (stereo not drawn), the inhibition is -2.67%.

With `COc1ccc(Br)cc1CNc1ccc(N2CCOCC2)cc1`, the inhibition turned out to be 24%.

`CCCCN(C(=O)C1CC(=O)N(c2ccc3c(c2)OCCO3)C1)c1c(N)n(CCCC)c(=O)[nH]c1=O` (stereo not drawn): the inhibition came out at 0.16%.

Turning to `Cc1ccccc1NC(=O)c1nn(C)c2c1CS(=O)(=O)c1ccccc1-2`, the inhibition was -16.9%.

Take `O=C(O)C1CC(O)CN1S(=O)(=O)c1ccc2ccccc2c1` (stereo not drawn): the inhibition was determined as 8.45%.

Consider `O=C(Oc1cccnc1)c1ccc(Cl)cc1`, for which the inhibition is 8.07%.

Turning to `O=C(Oc1cccnc1)c1cccc(Cl)c1`, the inhibition worked out at 51.8%.

Regarding `CCOC(=O)C1CCCc2c1[nH]c1c(C(=O)O)cccc21` (stereo not drawn), the inhibition was 67.3%.

With `CCOC(=O)c1ccc2[nH]c3c(c2c1)CCCC3C(=O)OCC` (stereo not drawn), the inhibition stood at 64.3%.

On to `CCOC(=O)c1c(C)nc2ccc(C)cn12`, for which the inhibition came out at 37%.

Take `CCOC(=O)c1c(C)nc2ccccn12`: the inhibition is 6.28%.

As to `CC1Cc2cc(/C=C3/SC(N4CCC(C(N)=O)CC4)=NC3=O)ccc2O1` (stereo not drawn), the inhibition is 21.7%.

In the case of `CC1Cc2cc(/C=C3/SC(=S)N(C)C3=O)ccc2O1` (stereo not drawn), the inhibition is 5.53%.

For `COC(=O)c1ccc(C23CC4(C2)[C@H](CN(C)[C@@H]4c2ccccc2)C3c2ccccc2)cc1` (stereo partly drawn), the inhibition is -17.5%.

Turning to `Cc1ccc(N2CC(=O)Nc3c(sc4nc(C)cc(C)c34)C2=O)cc1`, the inhibition stood at 7.84%.

In the case of `O=C(CNC(=O)c1ccc(Cl)cc1)Nc1ccc(S(=O)(=O)Nc2ncccn2)cc1`, the inhibition stood at 19.6%.

In the case of `Cc1ccnc(NC(=O)CN(C)S(=O)(=O)c2cccc3nsnc23)c1`, the inhibition stood at 4.38%.

For the molecule `O=C1C=CC(=O)N1Cc1ccccc1`, the inhibition worked out at 33.7%.

Turning to `Cc1nc2ccccc2c(=O)n1N(c1ccccc1)c1ccccc1`, the inhibition was found to be 40%.

On to `O=C(Nc1cccc(F)c1)C1CCCN1C(=O)OCc1ccccc1` (stereo not drawn), for which the inhibition was -8.2%.

Take `COc1ccc(-c2cc(C(=O)O)no2)cc1`: the inhibition stood at 9.82%.

As for `COc1ccc(-c2cc(C(=O)NC(C)C)no2)cc1`, the inhibition stood at 2.59%.

As for `Brc1ccc2nc3c(n2c1)CCCC3`, the inhibition is 40.8%.

`CC(C)(C)S(=O)(=O)c1ccc2nc3c(n2c1)CCCC3`: the inhibition is 12.6%.

Consider `CN(c1ccccc1C(=O)O)S(C)(=O)=O`, for which the inhibition was -5.19%.

For `CC1(c2ccccc2Cl)NC(=O)N(CC(=O)N2CCN(S(=O)(=O)c3ccccc3)CC2)C1=O` (stereo not drawn), the inhibition is -5.46%.

With `O=C(CNC(=O)c1ccco1)N/N=C/c1ccccc1[N+](=O)[O-]`, the inhibition was -2.46%.

Regarding `O=C(Nc1ccc(N2CCN(C(=O)c3cccs3)CC2)cc1)c1ccco1`, the inhibition is -3.51%.

Turning to `CC(=O)Nc1nc(-c2cccs2)cs1`, the inhibition turned out to be 18.4%.

With `O=C(Nc1nc2c(F)cccc2s1)c1ccc([N+](=O)[O-])o1`, the inhibition amounted to 65.5%.

Take `O=C(Nc1ccc(N2CCN(C(=O)c3cccs3)CC2)cc1)c1ccc(Br)o1`: the inhibition came to 67.5%.

`O=C(Nc1nc2ccccc2s1)c1ccc([N+](=O)[O-])o1`: the inhibition amounted to 64.8%.

As for `CC(C)C(=O)N1CCN(c2ccc(NC(=O)c3ccc(Br)o3)cc2)CC1`, the inhibition is 8.34%.

As to `O=C(Nc1nc(-c2cccs2)cs1)c1ccco1`, the inhibition was 25.2%.

Turning to `Cc1ccccc1C(=O)N1CCN(c2ccc(NC(=O)c3ccc([N+](=O)[O-])o3)cc2)CC1`, the inhibition came to 78.2%.

For the molecule `COc1ccccc1CN(C)C(=O)COC(=O)c1ccc(Cl)nc1`, the inhibition came out at 73.1%.

As for `COCCn1nnnc1CN1CCN(C(=O)c2ccco2)CC1`, the inhibition is -9.84%.

For the molecule `CC(NC(=O)c1cccs1)C(S)c1ccccc1` (stereo not drawn), the inhibition turned out to be 13.2%.

On to `CN(CC(=O)Nc1ccccc1Br)C(=O)CCc1ccccc1`, for which the inhibition turned out to be 6.37%.

`COC(=O)c1ccc(N2C(=O)CC(N(C)CCc3ccc(OC)c(OC)c3)C2=O)cc1` (stereo not drawn): the inhibition was -11.7%.

For the molecule `O=C(Nc1ncnc2c1CCC2)C12CC3CC(CC(C3)C1)C2`, the inhibition is -0.8%.

As for `CC(C)(C)c1ccc(NNC(=O)C2CCC2)cc1`, the inhibition stood at 23.3%.

For the molecule `O=C(Nc1cccc(NC(=O)c2cccs2)c1)c1ccc(Br)o1`, the inhibition worked out at 40.6%.

Consider `COc1cc(NC(=O)c2ccc([N+](=O)[O-])o2)ccc1NC(=O)c1cccs1`, for which the inhibition is 44%.

With `COc1ccc(C(=O)C2CCCN(C(=O)c3cccc(Cl)c3F)C2)cc1OC` (stereo not drawn), the inhibition worked out at 8.33%.

Turning to `Cc1cccnc1NC(=O)c1ccc2c(c1)NC(=O)C(C)S2` (stereo not drawn), the inhibition is -14.1%.

For the molecule `Cc1ccc(SCC(=O)Nc2cc(S(=O)(=O)N3CCCCC3)ccc2C)cc1`, the inhibition turned out to be 29.3%.

For the molecule `O=C(Cn1nc(-c2ccccc2F)ccc1=O)Nc1ccc(S(=O)(=O)N2CCCCCC2)cc1`, the inhibition amounted to 30.3%.

For `O=C(NN=C1CCCC1)c1ccc(Cl)cc1`, the inhibition is -5.56%.

`O=C1CCC/C(=N\NC(=O)COc2ccc(Cl)cc2)C1`: the inhibition was 2.35%.

In the case of `O=C1OC(/C(=C\Nc2ccc(F)cc2F)[N+](=O)[O-])c2ccccc21` (stereo not drawn), the inhibition is -5.17%.

As for `O=C1OC(/C(=C\Nc2ccccc2)[N+](=O)[O-])c2ccccc21` (stereo not drawn), the inhibition is -1.48%.

In the case of `CC(C)(C)c1cc(NCCCn2ccnc2)n2ncc(-c3ccc(Cl)cc3)c2n1`, the inhibition worked out at 67.9%.

In the case of `CC(C)(C)c1cc(NCCCn2ccnc2)n2ncc(-c3ccccc3)c2n1`, the inhibition is 73.1%.

Consider `CCOC(=O)c1ccc(N2CN(CC)CNC2=S)cc1`, for which the inhibition came to 51.5%.

Turning to `OC(CCc1cccc(Cl)c1)c1cccs1` (stereo not drawn), the inhibition was determined as 75.1%.

Take `CCO[C@H]1OC(C(=O)N2CCN(Cc3ccc4c(c3)OCO4)CC2)=C[C@@H](C)[C@@H]1CCCO`: the inhibition is -18%.

In the case of `COc1ccccc1OCCNC(=O)c1ccc(C)o1`, the inhibition is -13.1%.

With `COc1ccccc1CCNC(=O)c1ccoc1C`, the inhibition worked out at 3.23%.

`CCOC(=O)c1cc(C(=O)NC(C)c2ccccc2)c(=O)[nH]c1C` (stereo not drawn): the inhibition is -20.4%.

As for `COC(=O)CNC(=O)COC(=O)c1cc(F)c(F)cc1Cl`, the inhibition came to 42.5%.

Regarding `CC(C)NC(=O)COC(=O)c1cc(Br)ccc1Cl`, the inhibition came out at 75.9%.

On to `CC(C)(C)NC(=O)COC(=O)c1cc(Br)ccc1Cl`, for which the inhibition turned out to be 63.1%.

For `CNC(=O)COC(=O)c1cc(F)c(F)cc1Cl`, the inhibition was found to be 19.5%.

Turning to `Cc1ccc(C)c(NC(=O)C2CC3CCC2C3)c1` (stereo not drawn), the inhibition was 15.3%.

For the molecule `CC(C)(C)OC(=O)C[C@@H]1C/C=C\C[C@@H](CC(=O)N(CCO)Cc2ccccc2)C(=O)N[C@H](Cc2c[nH]c3ccccc23)COC1=O`, the inhibition worked out at 67%.

Take `Cc1ccc(SCC(=O)OCC(=O)N2CCN(C(=O)c3ccco3)CC2)c(C)c1`: the inhibition stood at 15.3%.

In the case of `Cc1ccc(/C=C/C(=O)N2CCCC(C(N)=O)C2)o1` (stereo not drawn), the inhibition came to 4.1%.

As to `O=C(c1ccc2c(c1)N(Cc1ccccc1F)C(=O)c1ccccc1S2)N1CCOCC1`, the inhibition is 33.2%.

Regarding `Cc1ccccc1OCc1n[nH]c(=S)n1-c1ccccc1`, the inhibition was -9.9%.

Regarding `O=C(COC(=O)c1ccccc1NCCO)NCC1CCCCC1`, the inhibition came out at 23.3%.

Regarding `CCOc1ccc2nc(NC(=O)c3ccoc3C)sc2c1`, the inhibition was found to be 54.7%.

As to `CCOc1ccc2nc(NC(=O)Nc3ccccc3)sc2c1`, the inhibition was -2.52%.

As to `CCOc1ccc2nc(NC(=O)c3cccnc3)sc2c1`, the inhibition came out at 8.67%.

As for `CCOc1ccc2nc(NC(=O)c3ccc(C)o3)sc2c1`, the inhibition was determined as 27.5%.

Take `COc1ccc(/C=C/C(=O)Oc2cccc(/C=N/NC(=O)Cc3ccc(Br)cc3)c2)cc1`: the inhibition amounted to 23.8%.

Take `CC(NS(=O)(=O)c1ccc2c(c1)CC(C)N2C(=O)C1CC1)c1ccccc1` (stereo not drawn): the inhibition was determined as 12.7%.

Consider `CCCc1cc(=O)[nH]c(SCC(=O)Nc2cc(S(=O)(=O)N3CCOCC3)ccc2N(CC)CC)n1`, for which the inhibition came out at 18.9%.

On to `CCCCn1c(N)c(N(CCOC)C(=O)COc2ccc(C(C)=O)cc2)c(=O)[nH]c1=O`, for which the inhibition is -6.71%.

Turning to `O=C(N/N=C/c1ccc(F)cc1)c1ccncc1`, the inhibition came out at 53.7%.

Consider `O=C(N/N=C/c1cc2c(cc1Cl)OCO2)c1cccc(Br)c1`, for which the inhibition is -12.4%.

`O=C(N/N=C/c1cc2c(cc1Cl)OCO2)c1ccc2c(c1)OCCO2`: the inhibition was -6.98%.

For the molecule `O=C(N/N=C\c1ccc[nH]1)c1cncc(Br)c1`, the inhibition was determined as 4.75%.

Consider `O=C(N/N=C/c1ccc[nH]1)c1ccc([N+](=O)[O-])cc1`, for which the inhibition was -12.7%.

Regarding `O=C(N/N=C/c1ccc[nH]1)c1ccc(O)cc1`, the inhibition amounted to 46.7%.

In the case of `O=C(N/N=C/c1coc2ccccc2c1=O)c1ccncc1`, the inhibition was found to be 76.8%.

On to `COc1ccc(C(=O)N/N=C\c2coc3ccccc3c2=O)cc1`, for which the inhibition was determined as 50.1%.

As to `CCOc1cc(C(=O)NCc2ccc(-c3nc4ccccc4o3)cc2)cc(OCC)c1OCC`, the inhibition turned out to be 5.09%.

In the case of `O=C(Cc1ccc(Cl)cc1)N/N=C/c1ccccc1`, the inhibition was determined as 16.8%.

With `Cc1ccc(/C=N\Nc2cn[nH]c(=O)c2Cl)cc1`, the inhibition was -3.74%.

As for `CCc1ccccc1Nc1nc2ccccc2n1C`, the inhibition came to 43.6%.

As for `CC(C)CNS(=O)(=O)c1ccc(S(=O)(=O)N2CCN(CCC#N)CC2)cc1`, the inhibition worked out at 6.46%.

On to `COc1cccc(/C=N/NC(=O)CNC(=O)c2ccc3c(c2)OCCO3)c1O`, for which the inhibition is -7.52%.

Turning to `O=C(N/N=C/c1ccc2c(c1)OCO2)c1ccc2c(c1)OCO2`, the inhibition worked out at 23.3%.

For `COc1cc(/C=N/NC(=O)c2ccoc2C)cc(OC)c1O`, the inhibition was -10%.

With `COc1cccc(/C=N/NC(=O)N/N=C/c2cccc(OC)c2O)c1O`, the inhibition is -1.08%.

With `O=C(N/N=C/c1ccccc1)c1ccc2c(c1)OCO2`, the inhibition was found to be 51.5%.

Turning to `CCOc1cc(/C=N/NC(=O)c2ccc3c(c2)OCCO3)cc(Br)c1O`, the inhibition turned out to be 11.1%.

For `CCN(CC(=O)Nc1sc2c(c1C#N)CCC(C)C2)Cc1nc2ccccc2c(=O)[nH]1` (stereo not drawn), the inhibition was 5.89%.
